High-throughput results deposited in PubChem BioAssay by National Center for Advancing Translational Sciences (NCATS).
This is a sample that favours compounds with a hit; in the whole collection about 22% have one here.
Pf growth 48h – P. falciparum growth inhibition at 48 hours (one generation). 5.9% of 310,000 active. AID 504832. Potency, µM (doses to about 28.7 µM), usual class: inhibitors. P. falciparum luciferase growth in erythrocytes, 48 h
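Read-out is firefly luciferase luminescence from an integrated reporter in P. falciparum, so falling signal marks reduced parasite growth. Infected erythrocytes were at 2% hematocrit and 0.1% parasitemia (final) in Albumax-supplemented RPMI 1640.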
Shiga inhibitor – blocks Shiga toxin action in Vero cells | Vero cells, Shiga toxin protein synthesis inhibition reporter | inhibition, % at 38.7 µM | 9.2% of 290,000 active | AID 2315; in the data active = inhibition mostly above about 28%, no sharp cut-off; inactive = mostly below about 43%
LmPK inh – LmPK (Leishmania mexicana) enzyme inhibition | 0.37% of 290,000 active | Potency, µM (highest dose often 57.5 µM), hits mostly inhibitors | purified LmPK, Kinase-Glo ATP luminescence, 1 h | AID 1721 | Q27686
Target sequence (Q27686 whole entry, looked up): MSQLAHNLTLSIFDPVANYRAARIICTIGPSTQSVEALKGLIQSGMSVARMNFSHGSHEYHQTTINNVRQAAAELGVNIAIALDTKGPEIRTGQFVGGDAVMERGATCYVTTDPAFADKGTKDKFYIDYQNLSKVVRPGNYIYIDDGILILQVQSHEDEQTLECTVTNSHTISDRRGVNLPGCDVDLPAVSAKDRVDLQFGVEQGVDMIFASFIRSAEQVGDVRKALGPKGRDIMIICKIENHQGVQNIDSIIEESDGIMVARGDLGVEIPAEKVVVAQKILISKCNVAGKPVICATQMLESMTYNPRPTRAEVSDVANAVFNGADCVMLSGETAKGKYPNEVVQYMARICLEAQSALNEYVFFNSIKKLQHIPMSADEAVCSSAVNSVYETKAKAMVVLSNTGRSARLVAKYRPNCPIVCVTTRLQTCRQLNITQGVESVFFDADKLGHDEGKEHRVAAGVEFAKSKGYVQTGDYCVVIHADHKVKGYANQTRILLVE
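In 50 mM imidazole pH 7.2 with 7 mM MgCl2, LmPK (0.1 nM) turned over PEP (0.5 mM) and ADP (0.1 mM) for 1 h at room temperature. Luciferase read-out of ATP.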
Cycloheximide cs – counter-screen for Shiga toxin inhibitors: cycloheximide protein synthesis inhibition; cell reporter, cycloheximide protein synthesis inhibition counterscreen; max response, %; 12% of 300,000 active; AID 2314; in the data active = max response mostly above about 13%, no sharp cut-off; inactive = mostly below about 14%; note: read at 38.3 µM for the half of the compounds with a filed dose
Pf growth 96h – P. falciparum growth inhibition at 96 hour, primary screen for plastid delayed-death inhibitors | P. falciparum luciferase reporter growth, 96 h | Potency, µM (series often up to 28.7 µM), hits mostly inhibitors | 6.9% of 320,000 active | AID 504834
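P. falciparum expressing integrated firefly luciferase, in erythrocytes at 2% hematocrit, 0.05% parasitemia, incubated with compounds 96 h at 37 C, 5% CO2. Growth inhibition read as loss of luminescence; two-generation exposure targets delayed-death apicoplast inhibitors.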
Large screens that a line does not name were inactive. Unless noted, calls come from the whole dose curve; as a rule, active = well fitted inhibition curve with a large enough effect; inconclusive = small, poorly fitted or top-dose-only effect, or another doubt; inactive = no such curve, though single readings can be large or run the other way.

CCc1sc(N(C(=O)Cc2ccccc2)c2ccccc2F)nc1-c1ccc(C)cc1	Pf growth 48h inconclusive, Pf growth 96h 10µM
Cn1ccnc1SCC(=O)c1cccc(Br)c1	Cycloheximide cs 27 (no result: Pf growth 48h)
C/C(CC(=O)Nc1cc(C)ccn1)=N\NC(=O)c1cccc(C)c1	Pf growth 96h inconclusive
NC(=O)COC(=O)c1ccc2noc(-c3ccccc3)c2c1	Shiga inhibitor 81, Cycloheximide cs 57 (no result: Pf growth 48h)
CCOC(=O)C(CC)Sc1ncnc2nc[nH]c12 (configuration not stated)	Pf growth 96h 10.4µM
CCCNC(=O)C/C(C)=N/NC(=O)C(=O)Nc1ccccn1	Cycloheximide cs 26.2, Pf growth 96h inconclusive
O=C(Nc1ccc2nc(-c3ccco3)c(-c3ccco3)nc2c1)N1CCCC1	Shiga inhibitor 62, Cycloheximide cs 30 (no result: Pf growth 48h, LmPK inh, Pf growth 96h)
Cc1cc(C)c(C)c(OCC(=O)O/N=C(\N)c2ccccn2)c1	Pf growth 96h inconclusive (no result: Pf growth 48h)
O=C(C(Cl)c1ccccc1)N1CCOCC1 (configuration not stated)	Pf growth 48h inconclusive, Pf growth 96h inconclusive
O=C(Cn1c2c(c(-c3ccccc3Cl)cc1=O)CCC2)NCCCN1CCOCC1	none
NC(N)=N/N=C/c1ccccc1Cl	Pf growth 48h 11.7µM, Pf growth 96h 10.4µM
Cc1cc(C)cc(NC(=S)N2CCCC2)c1	none
C=CCSc1nc(N2CCOCC2)c2c(c1C#N)CC(C)(C)N(C)C2	Pf growth 48h inconclusive, Pf growth 96h inconclusive
COc1ccc(NC(=O)c2cc(-c3cc(OC)c(OC)c(OC)c3)nc3ccccc23)cc1OC	Pf growth 48h 13µM, Pf growth 96h inconclusive
O=C(NCCCN1CCOCC1)C(=O)N/N=C/c1c(Cl)cccc1Cl	none
C/C(=N\NC(=S)NCCc1ccccc1)c1ccc(C)cc1	none
Cc1nc(CS(=O)(=O)c2ccc(Cl)cc2)cc(Sc2ccc(Cl)cc2)n1	Pf growth 48h 3.3µM, Pf growth 96h 2.3µM
CNC(=O)Oc1ccc2c(c1)[C@]1(C)CCN(C)C1N2C (some centres not stated)	Pf growth 48h 13µM, Pf growth 96h 15µM (no result: Shiga inhibitor, LmPK inh, Cycloheximide cs)
O=C(CCC(=O)N1CCCCC1)Nc1ccc(Cl)c(Cl)c1	Pf growth 96h 12µM
COc1ccc(-c2cc(C(=O)Nc3ccc(C)c(N)c3)c3ccccc3n2)cc1	Pf growth 48h inconclusive, Shiga inhibitor 118, Cycloheximide cs 19
Cc1cccc(CN2CCN(C(=O)CCl)CC2)c1	Pf growth 48h 1.2µM, Pf growth 96h 0.074µM
Nc1nc(N)nc(-c2ccccc2-c2nc(N)nc(N)n2)n1	none
COCCN(C(=S)Nc1ccc(C(C)C)cc1)C(C)c1cccs1 (configuration not stated)	Pf growth 48h inconclusive
Cc1occc1C(=O)N1CCCC(CO)(Cc2ccc(F)cc2F)C1 (configuration not stated)	none
O=C(NNC(=O)c1ccc(Br)o1)c1csc(N2CCOCC2)n1	none (no result: Shiga inhibitor, LmPK inh, Cycloheximide cs)
COc1ccccc1-[n+]1c(C)cc(/C=C2\Sc3ccccc3N2C)cc1C	Pf growth 48h 0.93µM, Cycloheximide cs 32, Pf growth 96h 0.59µM
N/C(=N\OC(=O)COc1ccc(Br)cc1Cl)c1ccccn1	Cycloheximide cs 50
O=C(NCc1ccccc1)N(Cc1cc2cc3c(cc2[nH]c1=O)OCCO3)CC1CCCO1 (configuration not stated)	Pf growth 96h 8.3µM (no result: Pf growth 48h)
Cc1ccc2cc(C#N)c(N3CCN(C)CC3)nc2c1	none
O=C(N/N=C/c1cc(Br)ccc1O)C(=O)Nc1ccccc1OC(F)(F)C(F)F	Pf growth 48h inconclusive, Pf growth 96h 2.9µM
CCOC(=O)N1CCN(C(=O)Nc2cccc3ccccc23)CC1	Pf growth 96h inconclusive
Fc1ccc(NC(=S)NC2CC3CCC(C2)N3Cc2ccco2)cc1 (configuration not stated)	none
CC1CCN(CC(=O)N2CCc3ccccc32)CC1	Cycloheximide cs 16.9
COc1ccccc1OCCNC(=O)Cc1ccc(Cl)c(Cl)c1	Pf growth 48h inconclusive, Pf growth 96h inconclusive
CC(C)NC(=S)N/N=C/c1cc(Br)ccc1O	Pf growth 48h 2.1µM, Pf growth 96h 1.7µM
S=C(Nc1ccc(Br)cc1Cl)N1CCCC1	Pf growth 96h 2.1µM
O=C1NCN(c2ccccc2)C12CCN(CCCC(c1ccc(F)cc1)c1ccc(F)cc1)CC2	Pf growth 48h 1.9µM, Pf growth 96h 3.7µM
O=C(COC(=O)c1ccc(O)cc1O)NC1CC1	Pf growth 96h inconclusive (no result: Shiga inhibitor, LmPK inh, Cycloheximide cs)
O=C(NCCCN1CCOCC1)C(=O)N/N=C/c1ccccc1Cl	Cycloheximide cs 19
COc1ccc(C=O)cc1CN1CCCN(Cc2ccccc2F)S1(=O)=O	none
Oc1ccc(F)c2cccnc12	Pf growth 48h inconclusive, Pf growth 96h 14.7µM
O=C(CN1CCN(Cc2ccc(F)cc2Cl)CC1)NCc1ccccc1	Pf growth 96h inconclusive
Cc1cccc(N2CCN(Cc3nc(-c4cccc(Oc5ccccc5)c4)oc3C)CC2)n1	Pf growth 48h inconclusive
CC(Sc1nc(-c2ccccc2)nc2c1COC(C)(C)C2)C(=O)N1CCOCC1 (configuration not stated)	Pf growth 96h 8.3µM (no result: Pf growth 48h)
O=C(Nc1ccccc1)c1ccccc1OS(=O)(=O)c1ccccc1	Pf growth 96h inconclusive
Cc1ccc(C(=O)NCc2ccco2)c(C)c1	Pf growth 96h 12µM
CN(C)S(=O)(=O)c1cccc(NC(=O)c2c[nH]c3ccccc23)c1	Shiga inhibitor 64, Cycloheximide cs 16
Cc1cc(/C=C2/SC(=O)N(CC(=O)N3CCOCC3)C2=O)c(C)n1-c1ccccc1F	Shiga inhibitor 46.8, Cycloheximide cs 22.1
Cc1ccnc(NC(=O)CC(NC(=O)c2ccccc2Cl)c2ccccc2)c1 (configuration not stated)	none (no result: Shiga inhibitor, LmPK inh, Cycloheximide cs)
COC(=O)CCCC(=O)N1CCC(n2nccc2NC(=O)CCOc2ccccc2)CC1	Cycloheximide cs 21, Pf growth 96h inconclusive
COc1cccc(C(=O)CSc2nnnn2C)c1	none
COc1cc(CO)ccc1OCC(=O)N1CCc2ccccc21	Shiga inhibitor 24, Cycloheximide cs 19, Pf growth 96h inconclusive
Cc1ccnc(NC(=O)c2cccc(NC(=O)c3ccccc3C)c2)c1	none
CCc1ccc(CNC(=O)C2CCC(=O)N2C2CCCCC2)cc1 (configuration not stated)	none (no result: Pf growth 48h)
Clc1ccc2c(c1)C(N1CCNCC1)Cc1ccccc1S2 (configuration not stated)	Pf growth 48h 10µM, Pf growth 96h 13µM
O=C1NCN(c2ccccc2)C12CCNCC2	Pf growth 48h 2.6µM, Pf growth 96h inconclusive
CN1C[C@H](CO)C[C@@H]2c3cccc4[nH]cc(c34)C[C@H]21	none
